# Hit rate of the full screen: of about 69,000 compounds, about 8,600 (12%) showed an effect of 50% or more. This excerpt belongs to a sample that is enriched for strong results.
# Test system: Plasmodium berghei
# Experiment: Screen against P. berghei liver stage (PbLuc), transformed with Luciferase, at 10uM
# Format: functional, HepG2
# Conditions: tested at 10 uM
row,Compound,INHIBITION
1,COc1ccc(C(=O)CNC(=O)c2nc(Cl)sc2C(C)C)cc1,-44.2%
2,CCN(Cc1ccncc1)CC1(O)CCN(C(=O)c2ccccc2C)C1 (stereo not given),23.2%
3,CCOCC1CN(Cc2cnn(C)c2)Cc2nn(CC3CC3)cc21 (stereo not given),67.2%
4,CC(C)CN1C(=O)C2(CCN(Cc3nccs3)C2)c2ccccc21 (stereo not given),81.8%
5,CCn1cc(CN2CCCC2c2nc(C(C)C)no2)cc1C#N (stereo not given),25.8%
6,CN(C)C(=O)CC1CC2(CCN(Cc3ccoc3)CC2)c2ccccc21 (stereo not given),-6.23%
7,COc1ncc(CN2CCOC(Cc3cccc4ccccc34)C2)cn1 (stereo not given),-31.8%
8,Cc1oncc1C(=O)NCc1ccnc(OCC(F)(F)F)c1,-6.15%
9,CCC(C)c1cc(C(=O)N(CC(=O)NC)c2cccc(F)c2)on1 (stereo not given),3.04%
10,CN1CCN(Cc2cscn2)CC(C(=O)N(C)C)C1 (stereo not given),43.8%
11,COc1ncccc1C(=O)N1CC[C@H]2C[C@H](c3nnc(C)[nH]3)O[C@@H]2C1,15.4%
12,Cc1c[nH]nc1C1CN(c2cnccn2)CCO1 (stereo not given),24.05%
13,CC(=O)N1CCN(CCOc2ccc(F)cc2)CC(C(N)=O)C1 (stereo not given),12.3%
14,Cn1c(C(N)=O)cc2c1CN(C(=O)C1CC(=O)N(C(C)(C)C)C1)CC2 (stereo not given),48%
15,O=C(NCCN1CCOCC1)c1ccn(COc2ccc(F)cc2)n1,-8.9%
16,O=C(CC1CC1)N[C@@H]1CN(Cc2ccco2)C[C@@H]2CCCO[C@@H]21,-2.17%
17,CCc1nc(CC(=O)NCC(Cc2ccc(F)cc2)C(N)=O)cs1 (stereo not given),48.2%
18,COCCNc1nc2c(c(NCC3CCOC3)n1)CCNCC2 (stereo not given),22.3%
19,Cc1nc(N2CCCC2)ncc1-c1cc(O)n2ncnc2n1,16.8%
20,O=C(CC[C@@H]1CCCN2CCCC[C@H]12)NCCc1cc(O)ncn1,26.8%
21,Cc1nn(C(C)C)c2cnn(CC(=O)N3CCN(C)CC3)c12,21.7%
22,O=C(c1cccc(C2CCNC2)c1)N1CCC(N2CCC(O)CC2)CC1 (stereo not given),35.1%
23,Cn1ccnc1CN1CCN(c2ccc(C#N)cc2F)CC1,53.3%
24,Cc1cccc(-c2nccnc2C2CCN(C)CC2)c1C,54.5%

row,Compound,INHIBITION
1,Cc1cc(C)n(CC(=O)N2CCC(c3nc(C(C)C)no3)CC2)n1,-6.42%
2,CC(C)(C)Nc1nc(-c2cccnc2)c(-c2ccnc(NCCO)n2)s1,59%
3,CN(CCc1noc(C2CC2)n1)C(=O)CN1C(=O)COc2ccccc21,-37.9%
4,CCCn1nc(C(=O)NC2(c3ccc(Cl)cc3)CCCC2)ccc1=O,-51.3%
5,O=C(Nc1cccc(N2CCCC2)c1)C1CCCN1c1nccs1 (stereo not given),48.9%
6,O=C(NC1CC1)c1cc(NC(=O)N2CCOCC2)ccc1Cl,68.3%
7,COCCNc1nc(N2CCOCC2)nc2nccnc12,-2.93%
8,CN(C)C(=O)c1cccc(C2CNCCN2C)c1 (stereo not given),15.255%
9,CCc1noc(CCC(=O)N[C@@H]2CC[C@@H](n3ccnc3C)[C@@H]2O)n1,56.8%
10,CC(C)c1ncc2c(n1)CN(Cc1nc3c(F)cccc3[nH]1)CC2,36.6%
11,c1ccc2nc(NCC3(N4CCOCC4)CCSC3)cnc2c1 (stereo not given),46.6%
12,O=c1cc(Cn2cncn2)nc2n1CCCN(Cc1ccsc1)C2,12.7%
13,CC(=O)N[C@@H]1CN(Cc2ccccc2C#N)C[C@H]1c1ccc(C)cc1,41.3%
14,O=C(Nc1cccc(CNCc2ccccn2)c1)C1CCCC1,-0.65%
15,COCC(=O)N1C[C@H]2CNC[C@@]2(C(=O)NCc2cc(C)n[nH]2)C1,59.5%
16,COc1ccc(CC(=O)N2CCCCC2Cn2cc(C)cn2)cc1F (stereo not given),-2.19%
17,Cc1cccc(C(C)(C)NC(=O)CS(=O)(=O)CC(C)C)c1,64.5%
18,COCC1COCCC12CCN(C(=O)CCc1ccccc1C)CC2 (stereo not given),-30.6%
19,CCC(C)NC(=O)CCNC(=O)Nc1ccc(-n2cncn2)c(F)c1 (stereo not given),22.69%
20,Cc1ccc(C2COCCN2C(=O)c2ccc(C#N)cc2)o1 (stereo not given),32%
21,C=C/C=c1\c(=C/C)oc2c(NCc3ccccc3)nc(CC)nc12,22.5%
22,CCC(C)(C)n1nnnc1C(c1cccs1)N1CCc2ccccc21 (stereo not given),42.6%
23,O=C(CS(=O)(=O)Cc1cc(Cl)c2c(c1)OCO2)N1CCCC1,21%
24,CN1CC(c2cc(O)nc(NCc3ccccc3Cl)n2)CC1=O (stereo not given),30.4%

row,Compound,INHIBITION
1,Cc1noc(C)c1CNC(=O)N(C)C1CCN(c2ccccc2)C1=O (stereo not given),31.2%
2,O=C(O)c1cc(S(=O)(=O)Nc2ccc(F)cc2Cl)cc2c1OCCO2,23.5%
3,COc1cccc(CNc2c(C)cnc3c2c(=O)n(C)c(=O)n3C)c1,48.1%
4,CC1CN(CC(=O)NCCc2ccncc2)Cc2ccccc2O1 (stereo not given),60.9%
5,CC(Cn1cc(Cl)cn1)C(=O)Nc1ccc(CN2CCCCCC2)cc1 (stereo not given),10.9%
6,c1cnc(N2CCc3onc(CN4CCCC4)c3C2)cn1,37.5%
7,CCC(NCCn1cccn1)C(=O)Nc1cc(C)on1 (stereo not given),36.5%
8,CCCC1(NC(=O)C(c2ccc(F)cc2)N(C)C)CC1 (stereo not given),53.6%
9,Cc1cc(S(=O)(=O)N(CCO)C2CC2)ccc1F,26.1%
10,CC1(C)CN=C(N2CCN(CC3CCCCO3)CC2)S1 (stereo not given),27.6%
11,O=C(NCCO)C1(Cc2ccccc2-c2cccnc2)CCOCC1,-43%
12,CC(=O)N1CC(=O)N(c2ccccc2)CC12CCN(CC1CC1)C2 (stereo not given),27.9%
13,COc1nn(C)c2c1CCCN(C(=O)c1ccc3c(c1)OCO3)C2,20.9%
14,CC1CCN(S(=O)(=O)c2ccc(C(=O)N3CCSCC3)cc2)CC1,-2.39%
15,NC(=O)N1CC[C@H](O)[C@@H]1Cc1ccccc1,46.9%
16,O=c1[nH]c2cc3c(cc2cc1CN1CCCC1c1ccccn1)OCO3 (stereo not given),6.94%
17,O=C(c1ccc2c(c1)CCCC2)N1CCCC(n2cncn2)C1 (stereo not given),19.6%
18,Cn1c(N2CCOCC2)nc2cc(C(=O)NCC(F)(F)F)ccc21,20.9%
19,Cc1cc(C)nc(Nc2ccc(C3CCCCN3)cn2)n1 (stereo not given),-0.232%
20,O=C(Nc1ccc(Cl)cn1)C1CCCN(CCc2ccncc2)C1 (stereo not given),74.4%
21,CCCc1nccn1-c1ccc(C(C)O)cc1 (stereo not given),-20.6%
22,CCC[C@H]1CN(Cc2cc(C#N)n(C)c2C)C[C@@H]1N(C)C,73.6%

# From ChEMBL document CHEMBL4513216, “Probing the Open Global Health Chemical Diversity Library for Multistage-Active Starting Points for Next-Generation Antimalarials” (ACS Infect Dis, 2020)
